esBAF inh: SWI/SNF esBAF complex inhibition. reporter increase, % at 12.5 µM. mouse ES cells, Bmi1-luciferase knock-in reporter, 24 h; 100% = twice the neutral-well signal. hit rate 2% among 350,000; in the data active = activation above about 40%; inconclusive = no clear call, values can overlap the other calls;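 note: 0% = median of the plate's neutral control wells and 100% = double that signal; a rise in the Bmi1 reporter signal indicates esBAF inhibition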
MITF act: increases MITF-driven TRPM1 promoter luciferase signal; hit rate 0.75% among 300,000; SK-MEL-5 TRPM1-promoter luciferase, 24 h; % of positive control, neutral wells = 0; AID 588334; activation, % at 12.5 µM;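 active = mean activation of at least 80% with every replicate also reaching 80%; inconclusive = mean reaches 80% but some replicate falls short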;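 note: 0% = neutral control wells and 100% = parthenolide positive control wells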
Wnt act: activators of Wnt/beta-catenin signaling; Wnt/beta-catenin reporter cell assay, activator, plate reader; activation, % at 9.35 µM; hit rate 1.2% among 300,000; AID 743398; in the data active = activation above about 30%, passing the limit was not always enough; inconclusive = no clear call, values can overlap the other calls;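 note: 0% = neutral control wells and 100% = positive control wells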
MLL AF4-AF9 inh: blocks AF4 peptide binding to human AF9; P42568; AlphaScreen, biotin-AF4 peptide binding to FLAG-AF9; inhibition, % at 10 µM; hit rate 0.47% among 350,000;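 active = every replicate reaching a set inhibition limit, whatever the replicate mean, cut at about 25% in these data; inconclusive = mean inhibition reaches that limit but some replicates miss it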;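 note: 0% = plate neutral control median and 100% = total signal loss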
Target sequence (P42568 whole entry, looked up): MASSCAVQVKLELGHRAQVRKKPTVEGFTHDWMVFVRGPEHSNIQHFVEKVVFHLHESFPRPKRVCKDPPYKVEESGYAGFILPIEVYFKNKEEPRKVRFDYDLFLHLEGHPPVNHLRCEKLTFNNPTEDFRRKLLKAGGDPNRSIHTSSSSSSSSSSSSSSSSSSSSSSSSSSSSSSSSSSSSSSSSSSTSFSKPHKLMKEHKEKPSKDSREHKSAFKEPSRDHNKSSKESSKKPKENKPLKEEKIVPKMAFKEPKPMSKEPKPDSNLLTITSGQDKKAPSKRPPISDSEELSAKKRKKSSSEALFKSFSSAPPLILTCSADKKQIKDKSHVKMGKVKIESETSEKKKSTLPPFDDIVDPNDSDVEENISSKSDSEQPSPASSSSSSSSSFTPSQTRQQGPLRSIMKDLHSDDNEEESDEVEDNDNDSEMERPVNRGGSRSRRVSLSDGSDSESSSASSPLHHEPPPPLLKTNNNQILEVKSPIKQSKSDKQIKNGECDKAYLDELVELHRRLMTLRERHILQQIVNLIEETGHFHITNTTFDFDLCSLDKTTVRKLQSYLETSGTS
Ecoli rRNA inh: selective bacterial rRNA inhibition in E. coli; hit rate 1.6% among 350,000; E. coli WT GFP vs humanized-ribosome RFP mutants, fluorescence, 24 h; hits give low values; DMSO median 0, no signal -100; GFP signal change (wild-type ribosome), % (test concentration not listed);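 active = significant combined selectivity score with lowered wild-type GFP, culture density cut under 30%, mutant RFP and density less affected; inactive = any of these conditions unmet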
AID977621: wild-type E. coli growth inhibition versus H69 humanized strain – H69 mutant RFP, wild-type GFP, cherry-pick, dose response. shares compounds with Ecoli rRNA inh. activity change, negative = inhibition at 50 µM. fluorescence, 24 h. 1,900 tested, under 10 active. AID 977621;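 active = Wild-type ribosome reporter drop at least double the humanized mutant ribosome reporter drop, growth loss under a set limit; inconclusive = no clear call, values can overlap the other calls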;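 note: wild-type GFP and H69 mutant RFP strains grown together 50/50 in each well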
AID977628: E. coli growth inhibition, wild-type GFP versus h24 humanized RFP strain, dose response, h24 mutant RFP vs wild-type GFP, cherry-pick; shares compounds with Ecoli rRNA inh; E. coli WT GFP strain growth, fluorescence, 24 h; activity change, negative = inhibition at 50 µM; 1,900 tested, under 10 active; AID 977628;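 active = compound lowering the normal-ribosome reporter at least twice as much as the humanized-ribosome reporter, growth loss under a set limit; inconclusive = no clear call, values can overlap the other calls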;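 note: wild-type GFP and h24 humanized RFP strains co-cultured 1 to 1 per well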
Active calls of the source: *. Sampled rows, rich in hits. Any-hit rate of the full collection: about 3.7%.

Screening COc1ccc(C#Cc2ccc(C3=CC(=O)CC(C)(C)C3=O)cc2)cc1 returned esBAF inh 40, Wnt act 2, MLL AF4-AF9 inh 0 and Ecoli rRNA inh 0.
For CCCc1nc2oc3c(NCCCN(C)C)ncnc3c2c2c1CCCC2 the results were Wnt act -1, MLL AF4-AF9 inh 1, Ecoli rRNA inh -23* and AID977621 -7.3.
CNC(=O)COc1cccc(C(=O)NCc2ccccc2)c1 was read as MITF act -5 and Wnt act 2.
For O=S(=O)(Nc1cccc(-c2ccc(N3CCCCCC3)nn2)c1)c1ccc(F)cc1 the results were esBAF inh 56*, MITF act 63, Wnt act 17, MLL AF4-AF9 inh -2, Ecoli rRNA inh -21* and AID977628 inconclusive.
For Cc1ccccc1-n1ncc2c1CC(C)(C)CC2NC(=O)CCN1Cc2ccccc2C1=O (stereo not given) the results were esBAF inh 2, MITF act -5, Wnt act -1, MLL AF4-AF9 inh -6, Ecoli rRNA inh -24* and AID977621 -11.
Fc1cccc(Cc2noc(CN3CCCCC3CCc3ccccn3)n2)c1 (stereo not given) was read as esBAF inh -4, MITF act -4, Wnt act 0, MLL AF4-AF9 inh 3, Ecoli rRNA inh -25* and AID977628 -14.
`COc1cccc(-c2ccc([C@@H]3[C@H](CO)N4CCCCN(S(=O)(=O)c5cccs5)C[C@@H]34)cc2)c1` gave esBAF inh -1, MLL AF4-AF9 inh -2, Ecoli rRNA inh -46* and AID977628 inconclusive.
COc1ccc(-n2nc3cc(N)c(Br)cc3n2)cc1 was read as esBAF inh 57*, Wnt act 5, MLL AF4-AF9 inh 3, Ecoli rRNA inh -27*, AID977621 -1.5 and AID977628 -11.
For O=C(C[C@@H]1CC[C@H]2[C@@H](COC[C@@H](O)CN2C(=O)Nc2cc(Cl)cc(Cl)c2)O1)N1CCOCC1 the results were esBAF inh -2, MLL AF4-AF9 inh 0 and Ecoli rRNA inh -50.
For O=C(NCc1ccccc1)c1cc(S(=O)(=O)N2CCCCC2)ccc1N1CCOCC1 the results were esBAF inh -1, MITF act 2, Wnt act -2, MLL AF4-AF9 inh -1, Ecoli rRNA inh -18*, AID977621 -8.3 and AID977628 -4.6.
For c1ccc2c(Cn3nnc4ccccc43)cccc2c1 the results were esBAF inh -5 and MITF act -11.
Screening CCC(C)C(=O)Nc1nc2ccc(OC)cc2s1 (stereo not given) returned Wnt act 43*, MLL AF4-AF9 inh 0, Ecoli rRNA inh -22* and AID977621 -21.
For COc1ccc(NC(=O)Nc2ccc3c(c2)CC(=O)N([C@H](C)CO)C[C@@H](C)[C@@H](CN(C)S(=O)(=O)c2ccc(F)cc2)O3)cc1 the results were esBAF inh 1, MLL AF4-AF9 inh 6 and Ecoli rRNA inh -4.
Screening COc1cccc(CN(C)C(=O)c2cc(COc3c(F)cccc3F)on2)c1 returned esBAF inh 3, MITF act 8, Wnt act 1, MLL AF4-AF9 inh -2 and Ecoli rRNA inh -17.
Screening CC(=O)Nc1ccc2nc3ccccc3nc2c1 returned esBAF inh 42*, Wnt act 47*, MLL AF4-AF9 inh 2, Ecoli rRNA inh -26* and AID977621 -17.
`N#C[C@H]1[C@H](c2ccc(C#Cc3cccc(F)c3)cc2)[C@@H](CO)N1C(=O)C1CCOCC1` gave esBAF inh -8, MLL AF4-AF9 inh -1 and Ecoli rRNA inh 4.
O=C(O)CNC(=O)C(c1ccccc1)c1ccccc1 was read as esBAF inh -6, MITF act 2, Wnt act -1, MLL AF4-AF9 inh -2, Ecoli rRNA inh -17*, AID977621 -6.8 and AID977628 -7.
`CCCCNC(=O)c1cc(-c2ccc3c(c2)OCO3)on1` gave esBAF inh 15, MITF act 74, Wnt act 10, MLL AF4-AF9 inh -2 and Ecoli rRNA inh -4.
Screening CCOC(=O)c1c(N)sc(N)c1C(=O)OCC returned MITF act 1, Wnt act 0 and MLL AF4-AF9 inh 3.
For COc1ccc(-c2nn(-c3ccccc3)cc2/C=N/NC(=O)c2ccc(Br)o2)cc1 the results were esBAF inh 2 and MITF act -61.
For O=[N+]([O-])c1ccc(/C=N/NC(=S)Nc2ccccc2F)o1 the results were esBAF inh 24 and MITF act -18.
COC(=O)c1ccc(COC(=O)c2[nH]c(C)c(C(C)=O)c2C)o1 was read as esBAF inh -6 and Wnt act -3.
Screening CCOC(=O)C1CCN(C(=O)c2ccc(OC3CCN(C(=O)CCOC)CC3)cc2)CC1 returned esBAF inh -3, MITF act -10, Wnt act 17, MLL AF4-AF9 inh -4 and Ecoli rRNA inh -2.
Cc1ccn2cc(-c3cccc(NC(=O)c4cccs4)c3)nc2c1 was read as MITF act 37, Wnt act -1, MLL AF4-AF9 inh -2, Ecoli rRNA inh -36*, AID977621 -5.4 and AID977628 -13.
For Cc1ccc(C(=O)OCC(=O)c2c[nH]c3ccccc23)cc1NC(=O)c1ccco1 the results were MITF act 21, Wnt act 4, MLL AF4-AF9 inh 4, Ecoli rRNA inh -20* and AID977628 inconclusive.
Screening COc1ccccc1NC(=O)c1ccc(Br)o1 returned esBAF inh 7, MITF act -14 and Wnt act 0.
For CC(C)OCCCNC(=O)c1ccc(CS(=O)(=O)c2cccc(C(F)(F)F)c2)o1 the results were esBAF inh -3, MITF act -3, Wnt act 0, MLL AF4-AF9 inh -2, Ecoli rRNA inh -19*, AID977621 -13 and AID977628 inconclusive.
Screening CCOc1ccc(N2C(=O)CC(N3CCN(c4ccc(C(=O)c5ccncc5)cc4)CC3)C2=O)cc1 (stereo not given) returned esBAF inh -4 and Wnt act -1.

Screens (PubChem)
